Data as given in PubChem BioAssay AID1159580 (chemical genetic matrix, 2015).
In all, about 5,500 compounds went through this assay and about 2,000 (36%) were called active. Roughly 18% stayed inconclusive and do not appear here. Cut-off read from the data, not from the text of the source: active = normalized growth mostly below about 0.91 (no sharp cut-off); inconclusive = no clear call, values can overlap the other calls; inactive = mostly above about 0.92. The list shows a part of the results.

Experiment: chemical genetic growth profiling, strain panel (AID 1159580);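 note: tested at 20 µM; growth read once vehicle control cultures reached saturation at 30 °C; 1 = growth at the plate median or of vehicle wells; lower values mean less growth of the strain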
Settings: S. cerevisiae deletion strains, growth OD
[1] = locus YHR030C, strain SLT2, stronger effect = lower value

Measured: normalized growth

CC12CCC3C4CCC(=O)C=C4CCC3C1CCC2=O (configuration not stated)
inactive: locus YAL013W, strain DEP1, stronger effect = lower value 1.01 | locus YBR229C, strain ROT2, stronger effect = lower value 1.01 | locus YDL101C, strain DUN1, stronger effect = lower value 1 | locus YDR150W, strain NUM1, stronger effect = lower value 0.995 | locus YEL061C, strain CIN8, stronger effect = lower value 1.01 | locus YGR078C, strain PAC10, stronger effect = lower value 1.01 | locus YGR229C, strain SMI1, stronger effect = lower value 1.01 | [1] 0.898 | locus YHR087W, strain rtc3, stronger effect = lower value 1.03 | locus YJR043C, strain POL32, stronger effect = lower value 1.02 | locus YJR075W, strain HOC1, stronger effect = lower value 1.02 | locus YLR058C, strain SHM2 (second series), stronger effect = lower value 1.01 | locus YLR085C, strain ARP6, stronger effect = lower value 1.02 | locus YML094W, strain GIM5, stronger effect = lower value 0.994 | locus YMR219W, strain ESC1, stronger effect = lower value 1.01 | locus YMR263W, strain SAP30, stronger effect = lower value 0.999 | locus YMR307W, strain GAS1, stronger effect = lower value 0.989 | locus YNL153C, strain GIM3, stronger effect = lower value 0.991 | locus YNL298W, strain CLA4 (second series), stronger effect = lower value 1.01 | locus YNL322C, strain KRE1, stronger effect = lower value 1.02 | locus YNR030W, strain Alg12, stronger effect = lower value 0.998 | locus YOL006C, strain TOP1, stronger effect = lower value 0.971 | locus YPL055C, strain LGE1, stronger effect = lower value 1.02 | locus YPL241C, strain CIN2, stronger effect = lower value 1.01 | locus YPR135W, strain CTF4, stronger effect = lower value 0.897
active: locus YLR039C, strain RIC1, stronger effect = lower value 0.786 | locus YLR262C, strain YPT6, stronger effect = lower value 0.737

C#C[C@]1(OC(C)=O)CCC2C3CCC4=C/C(=N\O)CCC4C3CC[C@@]21CC (some centres not stated)
inactive: locus YAL026C, strain drs2, stronger effect = lower value 0.921 | locus YBR171W, strain sec66, stronger effect = lower value 0.944 | locus YCL061C, strain MRC1, stronger effect = lower value 0.94 | locus YCL069W, strain vba3, stronger effect = lower value 0.984 | locus YDR001C, strain nth1, stronger effect = lower value 0.998 | locus YDR334W, strain swr1, stronger effect = lower value 1 | locus YEL037C, strain rad23, stronger effect = lower value 0.993 | locus YEL061C, strain CIN8 (second series), stronger effect = lower value 0.996 | locus YER111C, strain swi4, stronger effect = lower value 1.01 | locus YGL227W, strain vid30, stronger effect = lower value 0.97 | locus YJL092W, strain hpr5, stronger effect = lower value 0.941 | locus YJL115W, strain asf1, stronger effect = lower value 1.01 | locus YJL154C, strain vps35, stronger effect = lower value 0.994 | locus YJR066W, strain TOR1, stronger effect = lower value 0.863 | locus YKR026C, strain gcn3, stronger effect = lower value 0.99 | locus YKR091W, strain srl3, stronger effect = lower value 0.941 | locus YLR357W, strain rsc2, stronger effect = lower value 0.937 | locus YLR384C, strain iki3, stronger effect = lower value 1.01 | locus YMR129W, stronger effect = lower value 0.986 | locus YNL183C, strain NPR1, stronger effect = lower value 0.84 | locus YNL248C, strain rpa49, stronger effect = lower value 0.996 | locus YNL322C, strain KRE1 (second series), stronger effect = lower value 1.01 | locus YNR049C, strain mso1, stronger effect = lower value 0.987 | locus YOR080W, strain dia2, stronger effect = lower value 0.917
active: locus YAL021C, strain ccr4, stronger effect = lower value 0.823 | locus YAL030W, strain snc1, stronger effect = lower value 0.582 | locus YBL061C, strain skt5, stronger effect = lower value 0.514 | locus YBR009C, strain hhf1, stronger effect = lower value 0.403 | locus YBR023C, strain chs3, stronger effect = lower value 0.612 | locus YBR231C, strain swc5, stronger effect = lower value 0.333 | locus YBR279W, strain paf1, stronger effect = lower value 0.879 | locus YCL011C, strain gbp2, stronger effect = lower value 0.476 | locus YCL016C, strain dcc1, stronger effect = lower value 0.77 | locus YCR088W, strain abp1, stronger effect = lower value 0.898 | locus YDL005C, strain med2, stronger effect = lower value 0.41 | locus YDL040C, strain nat1, stronger effect = lower value 0.726 | locus YDR069C, strain doa4, stronger effect = lower value 0.367 | locus YDR137W, strain rgp1, stronger effect = lower value 0.242 | locus YDR159W, strain sac3, stronger effect = lower value 0.267 | locus YDR195W, strain ref2 0.269 | locus YDR297W, strain sur2, stronger effect = lower value 0.716 | locus YDR335W, strain msn5, stronger effect = lower value 0.866 | locus YDR392W, strain spt3, stronger effect = lower value 0.193 | locus YEL003W, strain gim4, stronger effect = lower value 0.759 | locus YER015W, strain faa2, stronger effect = lower value 0.918 | locus YER016W, strain bim1, stronger effect = lower value 0.599 | locus YER155C, strain BEM2 (second series), stronger effect = lower value 0.737 | locus YFR010W, strain ubp6, stronger effect = lower value 0.761 | locus YGL167C, strain pmr1, stronger effect = lower value 0.682 | locus YGL173C, strain kem1, stronger effect = lower value 0.817 | locus YGL240W, strain doc1, stronger effect = lower value 0.782 | locus YGL253W, strain hxk2, stronger effect = lower value 0.71 | locus YHR013C, strain ard1, stronger effect = lower value 0.315 | locus YHR027C, strain rpn1, stronger effect = lower value 0.725 | [1] 0.671 | locus YHR079C, strain IRE1, stronger effect = lower value 0.707 | locus YHR142W, strain chs7, stronger effect = lower value 0.776 | locus YJL095W, strain BCK1 (second series), stronger effect = lower value 0.503 | locus YJL095W, strain BCK1, stronger effect = lower value 0.605 | locus YJL129C, strain trk1, stronger effect = lower value 0.56 | locus YJL164C, strain tpk1, stronger effect = lower value 0.469 | locus YJL166W, strain qcr8, stronger effect = lower value 0.344 | locus YJL187C, strain SWE1, stronger effect = lower value 0.582 | locus YKL160W, strain elf1, stronger effect = lower value 0.495 | locus YLL001W, strain dnm1, stronger effect = lower value 0.826 | locus YLL026W, stronger effect = lower value 0.461 | locus YLL041C, strain sdh2, stronger effect = lower value 0.775 | locus YLR027C, strain aat2, stronger effect = lower value 0.513 | locus YLR113W, strain HOG1, stronger effect = lower value 0.305 | locus YLR221C, strain rsa3, stronger effect = lower value 0.638 | locus YLR258W, strain gsy2, stronger effect = lower value 0.495 | locus YLR262C, strain YPT6 (second series), stronger effect = lower value 0.18 | locus YLR320W, strain mms22, stronger effect = lower value 0.558 | locus YLR342W, strain FKS1, stronger effect = lower value 0.518 | locus YLR370C, strain arc18, stronger effect = lower value 0.785 | locus YML120C, strain ndi1, stronger effect = lower value 0.471 | locus YMR058W, strain fet3, stronger effect = lower value 0.89 | locus YMR125W, strain sto1, stronger effect = lower value 0.884 | locus YMR205C, strain PFK2, stronger effect = lower value 0.358 | locus YMR231W, strain pep5, stronger effect = lower value 0.45 | locus YNL071W, strain lat1, stronger effect = lower value 0.476 | locus YNL209W, strain ssb2, stronger effect = lower value 0.846 | locus YOR001W, strain rrp6, stronger effect = lower value 0.767 | locus YOR070C, strain gyp1, stronger effect = lower value 0.394 | locus YOR083W, strain WHI5, stronger effect = lower value 0.619 | locus YOR106W, strain vam3, stronger effect = lower value 0.281 | locus YOR231W, strain MKK1, stronger effect = lower value 0.673 | locus YOR265W, strain rbl2, stronger effect = lower value 0.668 | locus YOR270C, strain vph1, stronger effect = lower value 0.512 | locus YOR290C, strain snf2, stronger effect = lower value 0.563 | locus YPL051W, strain arl3, stronger effect = lower value 0.456 | locus YPL078C, strain atp4, stronger effect = lower value 0.835 | locus YPL106C, strain sse1, stronger effect = lower value 0.824 | locus YPL240C, strain hsp82, stronger effect = lower value 0.604 | locus YPL256C, strain CLN2, stronger effect = lower value 0.752
